{
  "source": "PubChem BioAssay (NCI)",
  "note": "About 83,000 compounds went through this panel and 20% of them were active in at least one assay; those are over-represented in the sample as a whole.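 Plates (96-well) were seeded with cells, treated with compound at one concentration, and incubated for 48 hours before percent growth was determined.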 A number with no mark means an inactive call. Calls of active or inactive are those of the source.",
  "data": [
    {"system": "M14 melanoma", "assay": "NCI-60 one-dose screen, 48 h (100 = growth as untreated, 0 = no growth, -100 = all killed)", "conditions": "10 µM unless noted", "experimental": "Growth inhibition of the M14 human tumor cell line is measured as a screen for anti-cancer activity. Cells are grown in 96 well plates and exposed to the test compound for 48 hours. Compounds are tested at a single concentration, which is 10^-5 M for most compounds. The reported endpoint is percent growth (GI% or GIPRCNT), where numbers from 0 - 100% represent growth inhibition, and numbers from -100% - 0 represent cell death. For example, a value of 40 represents 60% growth inhibition. A value of 0 means no net growth occurred over the course of the experiment. A value of -40 indicates 40% of cells at the beginning of the experiment died by the end of the experiment. A value of -100 means all cells are dead at the end of the experiment.\nNCI-60 Human Tumor Cell Lines Screen was performed using the standard one-dose NCI protocol, which is described in more detail at https://dtp.cancer.gov/discovery_development/nci-60/default.htm.\nCompounds with GIPRCNT values below 10 were considered active. Activity score was based on GIPRCNT using the following formula: […]\nScore is 0 for GIPRCNT values of 100 or above, 50 for GIPRCNT values of 0, and 100 for GIPRCNT values of -100.", "values": [
      {"smiles": "FC(F)(F)c1cccc(-n2nnc3cnc(Nc4ccc(N5CCCCC5)cc4)nc32)c1", "growth": "33.8%"},
      {"smiles": "O=C1C2=C(C(=O)c3c(O)ccc(O)c31)N(c1cccnc1)Cc1ccccc1O2", "growth": "-78% (active)"},
      {"smiles": "CC(C)CCC[C@@H](C)[C@H]1CC[C@H]2[C@@H]3CC[C@H]4C/C(=N/O)CC[C@]4(C)[C@H]3CC[C@]12C", "growth": "104%"},
      {"smiles": "COc1ccc(OC)c(C(=O)c2oc3ccc(Br)cc3c2N)c1", "growth": "27.3%"},
      {"smiles": "CCn1cc(C(=O)O)c(=O)c2cc(F)c(N3CCN(S(=O)(=O)c4ccc(OC)c(OC)c4)CC3)cc21", "growth": "44.1%"},
      {"smiles": "O=C(CN1CCOCC1)Nc1ccc(-c2nc3ccccc3s2)cc1", "growth": "101%"},
      {"smiles": "NC(=O)c1c(NC(=O)c2ccc(OCC3CCCO3)cc2)sc2c1CCCC2", "note": "(stereo not given)", "growth": "108%"},
      {"smiles": "Nc1c(C(=O)Nc2c(Cl)cccc2Cl)sc2nc3c(cc12)CCCCC3", "growth": "43.8%"},
      {"smiles": "COc1ccc(S(=O)(=O)NCCNc2nccc(-c3c(-c4ccccc4)nc4sccn34)n2)cc1", "growth": "29.4%"},
      {"smiles": "CCC(c1ccc(OC)cc1)C(CC)c1ccc(O)c(CN2CCCC2)c1", "note": "(stereo not given)", "growth": "-47.4% (active)"},
      {"smiles": "O=C(Nc1ccc(F)cc1)c1cc([N+](=O)[O-])ccc1O", "growth": "75.7%"},
      {"smiles": "CC1=CNNc2c3ncnc-3ncn21", "growth": "108%"},
      {"smiles": "CC[C@H](C)[C@@H]1NC(=O)[C@H]([C@@H](C)O)NC(=O)C(Cc2ccccc2)NC(=O)[C@@H]2CCCN2C(=O)C(C(C)C)NC(=O)C(Cc2ccccc2)NC(=O)CNC(=O)[C@@H]2CCCN2C1=O", "note": "(stereo not given in full)", "growth": "22.2%"},
      {"smiles": "CCCC(C(=O)OCC)C(C)OC(=O)OCC", "note": "(stereo not given)", "growth": "97.6%"},
      {"smiles": "CSc1ccccc1C#C/C=C\\C#Cc1ccccc1N1CCCC1=O", "growth": "64.5%"},
      {"smiles": "COc1ccc(-c2nc3sccn3c2-c2ccnc(NCCCNS(=O)(=O)c3ccc4ccccc4c3)n2)cc1", "growth": "56.5%"},
      {"smiles": "CCCOC(=O)C1(O)CCCC1", "growth": "107%"},
      {"smiles": "c1cncc(CNc2ccccc2-c2nnc(Nc3ccc4c(c3)OCCO4)o2)c1", "growth": "12.7%"},
      {"smiles": "CCNCc1ccncc1", "growth": "94.5%"},
      {"smiles": "Cc1nc(Nc2cccnc2)sc1C(=O)/C=C/c1ccc(Cl)cc1", "growth": "38.2%"},
      {"smiles": "O=C(Nc1cccc(Cl)c1)c1cc([N+](=O)[O-])ccc1O", "growth": "54.9%"},
      {"smiles": "Clc1ccc(-c2nc(-c3ccco3)cn3ccnc23)cc1", "growth": "97.4%"},
      {"smiles": "COc1ccc2c(c1)C(C)Cc1c(N(C)C)ncnc1N2C", "note": "(stereo not given)", "growth": "25.5%"},
      {"smiles": "CCC1CCc2nc3sc(C(=O)Nc4ccccc4C)c(N)c3cc2C1", "note": "(stereo not given)", "growth": "19.8%"},
      {"smiles": "CC(C)(C)c1cn2cccc(C(=O)N3CCN(CC(=O)Nc4ccc(Cl)cc4C(=O)c4ccccc4Cl)CC3)c2n1", "growth": "48.5%"},
      {"smiles": "COc1cc(C(=O)/C=C/c2cc(C(=O)c3cc(OC)c(OC)c(OC)c3)ccc2OC)ccc1N", "growth": "-52.9% (active)"},
      {"smiles": "CC/C=C\\C/C=C\\C[C@H](O)C/C=C1/C(=O)C=C[C@H]1C/C=C\\CCC(=O)OC", "growth": "12.7% [8.25 µM]"},
      {"smiles": "COc1ccc(-c2nnc(COc3ccc(NC(=O)Nc4ccc(Cl)c(C(F)(F)F)c4)cc3F)o2)cc1", "growth": "9.03% (active)"},
      {"smiles": "Clc1nc2ccccc2nc1CI", "growth": "55.3%"},
      {"smiles": "CCCCCCCC/C=C\\CCCCCCCCOc1ccccc1CCOP(=O)(O)OCC[N+](C)(C)C", "growth": "84.4%"},
      {"smiles": "CCC(c1ccc(OC)cc1)C(CC)c1ccc(OCC[N+](C)(C)C)cc1", "note": "(stereo not given)", "growth": "64%"},
      {"smiles": "c1cc(-c2ccc3c(c2)OCO3)n2nccc2n1", "growth": "109%"},
      {"smiles": "Cc1nc2sccn2c1-c1csc(Nc2ccccc2Cl)n1", "growth": "36.9%"},
      {"smiles": "CC/C=C\\C/C=C\\C[C@H]1C/C=C2/C(=O)C=C[C@H]2C/C=C\\CCC(=O)O1", "growth": "-3.62% (active)"},
      {"smiles": "COc1cc(/C=C2\\CCCC3=C2NC(C)=NC3c2cc(OC)c(OC)c(OC)c2)cc(OC)c1OC", "note": "(stereo not given)", "growth": "-42% (active)"},
      {"smiles": "Nc1c(C(=O)Nc2cccc([N+](=O)[O-])c2)sc2nc3c(cc12)C(O)CCC3", "note": "(stereo not given)", "growth": "35.3%"},
      {"smiles": "NS(=O)(=O)c1ccc(NCC(=O)Nc2ccc(-c3nc4ccccc4s3)cc2)cc1", "growth": "45.6%"},
      {"smiles": "COc1ccc([N+](=O)[O-])c(/C=C/C(=O)c2ccccn2)c1", "growth": "104%"},
      {"smiles": "O=C(CNc1ccc(Cl)cc1)Nc1ccc(-c2nc3ccccc3s2)cc1", "growth": "44.2%"},
      {"smiles": "CC1Cc2c(N(C)C)ncnc2N(C)c2ccc(O)cc21", "note": "(stereo not given)", "growth": "73.7%"}
    ]}
  ]
}
